Laboratory results as given in PubChem BioAssay.
Records with an inconclusive call do not appear. Activity calls are given as the source filed them. Rule as the data show it, unless noted: active = response above about 15%; inactive = the rest.

How the values were obtained:
[1] = rapamycin-like changes in RPL19A-GFP expression – cell-based, S. cerevisiae, multiplex flow cytometry, primary screen (AID 1862; in the data active = percent of DMSO control GFP below about 86%;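 also: lower values mimic rapamycin by blocking the RPL19A rise seen in DMSO cells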); conditions: S. cerevisiae RPL19A-GFP strain, flow cytometry fluorescence, 3 h; at 10 µM; stronger effect = lower value
[2] = TOR pathway GLN3 branch reporter MEP2-GFP changes – S. cerevisiae, multiplex flow cytometry, primary screen (AID 1867;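 active = GFP response, as percent of the DMSO control, above the screen-wide mean plus 3 SD, about 139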;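 also: median GFP channel fluorescence of barcode-gated MEP2-GFP cells measured by flow cytometry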); conditions: S. cerevisiae MEP2-GFP strain, 3 h, at 10 µM, stronger effect = higher value, 100% means same as DMSO wells
[3] = TOR pathway RTG branch CIT2 reporter changes – S. cerevisiae, GFP fusion, multiplex flow cytometry, primary screen (AID 1870;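 active = percent response above a set limit, the screen-wide mean plus 3 SD, cut at about 130% in these data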;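 also: barcoded CIT2-GFP strain pooled with four other GFP strains with rapamycin as positive control; median GFP fluorescence per well over plate mean of DMSO wells so 100% = DMSO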); conditions: S. cerevisiae CIT2-GFP expression, 3 h, at 10 µM, stronger effect = higher value
[4] = TOR pathway LAP4-GFP level changes – S. cerevisiae, multiplex flow cytometry, primary screen (AID 1873;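 active = GFP signal, as percent of the solvent control, above the screen mean plus 3 SD, about 149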); conditions: S. cerevisiae LAP4-GFP expression, 3 h, at 10 µM, stronger effect = higher value
[5] = yeast AGP1-GFP level changes, GLN3 branch – cell-based, multiplex flow cytometry, S. cerevisiae, primary screen (AID 1887;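 active = GFP signal above the screen-wide mean plus 3 SD, that is over about 124.5% of the solvent control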;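 also: AGP1-GFP fusion strain of S. cerevisiae within a five-strain barcoded multiplex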); conditions: 3 h, at 10 µM, stronger effect = higher value
[6] = reduced mouse 2C T cell binding to pMHC/ICAM-1 vesicles – MLPCN validation set, flow cytometry, LFA-1/ICAM-1 modulator project, pilot screen (AID 2523;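 active = response below a set limit, under 55% cells CD8-positive and vesicle-bound, and CD8 cells' 90th-percentile brightness under 279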;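 as to vesicle binding response: mean PE anti-B7-1 fluorescence of CD8+ cells relative to row control; 100% = QL9-loaded vesicles with DMSO vehicle in the same plate row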); conditions: 2C mouse CD8+ T cells, at 7 µM, stronger effect = lower value; double positive events: measured here: CD8+/vesicle+ event percentage
[7] = biological target: Integrin beta-1 (Homo sapiens) + Integrin alpha-4 (Homo sapiens) (UniProt P13612+P05556); assay: alpha4beta1 integrin LIBS antibody binding reduction – U937 cells, HUTS-21 mAb, flow cytometry, validation set, VLA-4 allosteric modulator project, pilot screen (AID 2674;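 active = inhibition above 50%, about 3 SD of the validation set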;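 also: antibody binding induced by the VLA-4 ligand LDV present at three times its Kd; 0% = LDV ligand with antibody and no compound and 100% = antibody without LDV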); conditions: HUTS-21 LIBS mAb binding, at 6.7 µM, stronger effect = higher value, binding induced by LDV ligand
Integrin beta-1 (Homo sapiens) + Integrin alpha-4 (Homo sapiens), sequence (P05556 whole entry, looked up): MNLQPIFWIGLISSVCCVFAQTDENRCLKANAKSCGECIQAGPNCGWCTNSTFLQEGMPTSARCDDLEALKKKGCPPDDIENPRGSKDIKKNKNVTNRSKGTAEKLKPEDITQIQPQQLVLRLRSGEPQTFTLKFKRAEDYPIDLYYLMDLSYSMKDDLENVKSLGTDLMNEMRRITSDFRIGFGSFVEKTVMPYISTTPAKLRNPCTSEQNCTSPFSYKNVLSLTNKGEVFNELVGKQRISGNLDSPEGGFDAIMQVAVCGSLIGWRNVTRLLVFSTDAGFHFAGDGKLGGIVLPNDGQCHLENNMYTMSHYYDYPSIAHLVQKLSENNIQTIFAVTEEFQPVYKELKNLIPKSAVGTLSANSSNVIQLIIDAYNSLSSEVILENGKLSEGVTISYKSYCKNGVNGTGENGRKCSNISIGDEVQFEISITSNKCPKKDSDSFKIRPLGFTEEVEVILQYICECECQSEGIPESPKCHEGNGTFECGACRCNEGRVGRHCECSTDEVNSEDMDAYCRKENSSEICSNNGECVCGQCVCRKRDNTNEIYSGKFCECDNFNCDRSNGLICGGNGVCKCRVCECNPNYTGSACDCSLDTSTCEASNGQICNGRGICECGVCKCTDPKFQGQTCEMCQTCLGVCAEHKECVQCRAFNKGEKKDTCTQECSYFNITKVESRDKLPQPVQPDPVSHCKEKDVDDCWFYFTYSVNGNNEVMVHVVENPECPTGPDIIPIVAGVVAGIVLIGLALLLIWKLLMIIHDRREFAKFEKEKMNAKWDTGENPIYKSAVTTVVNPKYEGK
Integrin beta-1 (Homo sapiens) + Integrin alpha-4 (Homo sapiens), sequence (P13612 whole entry, looked up): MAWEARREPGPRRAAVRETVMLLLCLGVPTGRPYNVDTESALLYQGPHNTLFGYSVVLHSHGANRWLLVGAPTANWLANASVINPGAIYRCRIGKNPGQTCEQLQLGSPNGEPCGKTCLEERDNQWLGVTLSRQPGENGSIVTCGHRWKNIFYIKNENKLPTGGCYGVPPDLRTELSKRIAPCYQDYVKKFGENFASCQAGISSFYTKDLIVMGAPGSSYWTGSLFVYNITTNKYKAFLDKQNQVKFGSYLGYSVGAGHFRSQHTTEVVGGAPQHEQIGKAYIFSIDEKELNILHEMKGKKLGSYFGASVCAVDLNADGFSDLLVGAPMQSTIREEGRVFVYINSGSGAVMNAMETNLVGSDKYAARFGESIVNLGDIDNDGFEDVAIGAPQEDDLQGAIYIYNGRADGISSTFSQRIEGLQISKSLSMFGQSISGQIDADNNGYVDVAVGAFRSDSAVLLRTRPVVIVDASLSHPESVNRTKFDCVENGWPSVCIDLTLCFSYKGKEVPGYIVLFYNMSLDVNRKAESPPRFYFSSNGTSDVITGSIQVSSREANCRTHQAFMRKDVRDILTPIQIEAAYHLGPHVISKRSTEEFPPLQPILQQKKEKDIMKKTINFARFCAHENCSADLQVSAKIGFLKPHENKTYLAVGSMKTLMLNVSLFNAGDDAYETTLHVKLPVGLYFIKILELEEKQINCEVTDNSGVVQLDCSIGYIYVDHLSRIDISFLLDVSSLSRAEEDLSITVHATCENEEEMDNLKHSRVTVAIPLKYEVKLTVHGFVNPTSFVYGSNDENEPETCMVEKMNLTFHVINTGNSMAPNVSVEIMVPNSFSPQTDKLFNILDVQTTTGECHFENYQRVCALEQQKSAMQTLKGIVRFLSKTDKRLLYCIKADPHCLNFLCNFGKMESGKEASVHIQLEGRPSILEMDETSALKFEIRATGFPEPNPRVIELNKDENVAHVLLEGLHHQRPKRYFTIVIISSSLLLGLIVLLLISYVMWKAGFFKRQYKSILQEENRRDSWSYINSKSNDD

[8] = calorie-restriction mimetic ROS inhibitors, yeast – validation compound set, pilot screen (AID 2706;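 active = superoxide response below 65% of plate, a cut near 3 SD across the whole screen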;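 also: yeast exposed to compound for one week at 30 degrees C before staining; 100% = mean of all compound wells on the same plate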); conditions: S. cerevisiae aging, superoxide DHE fluorescence; at 10 µM; stronger effect = lower value
[9] = biological target: Beta-adrenergic receptor kinase 1 (Homo sapiens) (UniProt P25098); assay: GRK2 binders displacing RNA aptamer, biochemical, validation, human GRK2, bead flow cytometry (AID 488806;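 active = aptamer binding inhibition above 30%, about 3 SD of noise from non-fluorescent compounds; inactive = inhibition at or below 30%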); conditions: bead-bound GRK2, FAM-aptamer displacement, at 10 µM, stronger effect = higher value
Beta-adrenergic receptor kinase 1 (Homo sapiens), sequence (P25098 whole entry, looked up): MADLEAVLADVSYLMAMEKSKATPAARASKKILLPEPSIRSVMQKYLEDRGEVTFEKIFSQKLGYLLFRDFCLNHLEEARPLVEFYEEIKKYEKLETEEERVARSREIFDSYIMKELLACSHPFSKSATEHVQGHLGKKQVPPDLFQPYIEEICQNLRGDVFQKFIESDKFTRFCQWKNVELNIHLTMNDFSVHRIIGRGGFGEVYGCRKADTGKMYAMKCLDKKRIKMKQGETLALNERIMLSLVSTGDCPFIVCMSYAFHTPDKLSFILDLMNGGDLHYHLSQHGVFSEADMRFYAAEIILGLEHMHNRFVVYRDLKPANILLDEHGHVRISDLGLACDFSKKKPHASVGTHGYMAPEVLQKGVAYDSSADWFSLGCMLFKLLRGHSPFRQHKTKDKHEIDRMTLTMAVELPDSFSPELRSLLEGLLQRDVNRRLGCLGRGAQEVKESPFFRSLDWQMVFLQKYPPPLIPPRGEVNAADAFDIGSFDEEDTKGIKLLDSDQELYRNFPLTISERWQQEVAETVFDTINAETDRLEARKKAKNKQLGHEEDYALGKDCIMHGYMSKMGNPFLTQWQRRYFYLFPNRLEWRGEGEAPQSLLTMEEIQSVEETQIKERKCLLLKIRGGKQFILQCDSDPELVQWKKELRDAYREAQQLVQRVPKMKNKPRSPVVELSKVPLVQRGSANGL

[10] = biological target: Beta-2 adrenergic receptor (Homo sapiens) (UniProt P07550); assay: agonist-induced loss of surface beta2AR – cell-based, FAP fluorogen, flow cytometry, validation set, pilot screen (AID 504459;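 active = percent response above 42, roughly 3 SD of non-fluorescent test compounds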;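 also: agonist-driven loss of surface beta2AR via internalization measured by FAP dye flow cytometry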); conditions: Am2.2-beta2AR cells, at 10 µM, stronger effect = higher value
Beta-2 adrenergic receptor (Homo sapiens), sequence (P07550 whole entry, looked up): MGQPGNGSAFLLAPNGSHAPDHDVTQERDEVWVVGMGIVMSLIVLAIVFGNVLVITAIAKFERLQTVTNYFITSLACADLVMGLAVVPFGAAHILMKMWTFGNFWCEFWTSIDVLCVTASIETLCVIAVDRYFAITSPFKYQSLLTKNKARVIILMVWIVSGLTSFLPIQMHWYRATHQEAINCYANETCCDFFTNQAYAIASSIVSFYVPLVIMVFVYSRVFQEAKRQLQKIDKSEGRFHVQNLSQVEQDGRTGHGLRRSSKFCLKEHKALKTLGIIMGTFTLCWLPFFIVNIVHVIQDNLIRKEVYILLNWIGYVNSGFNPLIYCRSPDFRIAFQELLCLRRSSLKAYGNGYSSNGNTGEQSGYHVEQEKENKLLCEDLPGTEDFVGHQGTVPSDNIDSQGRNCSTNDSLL

[11] = biological target: AP-2 complex subunit beta (Homo sapiens) (UniProt P63010); assay: beta-arrestin/AP2 interaction blockers – biochemical, validation set, GST-AP2 beads, flow cytometry, pilot screen (AID 504541;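 active = inhibition above 54%, about 3 SD of non-fluorescent compounds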;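 also: AP2 carries R879A mutation and is captured from E. coli lysate; bead-bound FITC arrestin peptide fluorescence measuring arrestin peptide binding to AP2; 0% = DMSO wells and 100% = excess unlabeled arrestin peptide control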); conditions: FITC arrestin peptide, at 10 µM, stronger effect = higher value, AP2 beta2 appendage fragment, R879A mutant
AP-2 complex subunit beta (Homo sapiens), sequence (P63010 whole entry, looked up, the tested form may be a part, one chain of several): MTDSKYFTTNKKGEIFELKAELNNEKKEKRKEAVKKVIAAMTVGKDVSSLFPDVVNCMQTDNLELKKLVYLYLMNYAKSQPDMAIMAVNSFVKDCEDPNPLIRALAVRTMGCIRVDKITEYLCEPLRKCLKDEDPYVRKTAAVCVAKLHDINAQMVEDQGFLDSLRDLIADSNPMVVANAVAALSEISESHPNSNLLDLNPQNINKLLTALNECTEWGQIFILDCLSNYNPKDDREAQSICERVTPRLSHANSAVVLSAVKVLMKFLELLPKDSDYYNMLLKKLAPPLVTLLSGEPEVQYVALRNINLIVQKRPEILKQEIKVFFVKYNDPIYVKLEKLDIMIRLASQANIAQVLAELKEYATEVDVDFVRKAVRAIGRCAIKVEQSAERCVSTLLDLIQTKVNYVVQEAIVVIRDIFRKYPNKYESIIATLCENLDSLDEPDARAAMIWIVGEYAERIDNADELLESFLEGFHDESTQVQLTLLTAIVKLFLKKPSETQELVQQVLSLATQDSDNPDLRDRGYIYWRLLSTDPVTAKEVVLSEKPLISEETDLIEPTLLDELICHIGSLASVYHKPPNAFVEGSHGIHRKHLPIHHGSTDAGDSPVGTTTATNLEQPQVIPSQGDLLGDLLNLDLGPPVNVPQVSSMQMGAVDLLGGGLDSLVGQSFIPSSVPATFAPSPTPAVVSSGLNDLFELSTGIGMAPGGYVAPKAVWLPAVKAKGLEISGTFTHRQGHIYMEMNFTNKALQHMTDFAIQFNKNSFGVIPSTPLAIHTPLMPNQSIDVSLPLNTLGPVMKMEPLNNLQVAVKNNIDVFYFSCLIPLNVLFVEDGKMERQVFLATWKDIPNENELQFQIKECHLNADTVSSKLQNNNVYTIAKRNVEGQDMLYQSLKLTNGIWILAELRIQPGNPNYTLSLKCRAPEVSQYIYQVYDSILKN

[12] = cytosolic pH regulators acting via V-ATPase – S. cerevisiae, pHLuorin, HTS validation (AID 504600); conditions: V-ATPase proton transport, at 10 µM, stronger effect = higher value;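 also: plate controls were DMSO for no effect and reference compound for full effect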
[13] = test system: anti-desmoglein-3 scFv antibody binding to human DSG3; assay: blockers of pathogenic pemphigus antibody–desmoglein-3 binding – biochemical, validation compound set, bead-based, flow cytometry, pilot screen (AID 588368;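 active = binding below the plate cutoff, the plate median minus 3 SD, with a reading above zero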;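 also: signal is the median channel fluorescence of bead-bound GFP antibody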); conditions: Protein G beads, DSG3-Fc, scFv-GFP binding, at 10 µM, stronger effect = lower value
[14] = Nile Red efflux blockade in pump-expressing yeast – validation compound set, multiplex, phenotypic, pilot screen (AID 588506;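 active = efflux inhibition above 0.42, the validation set average plus 4 SD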;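 also: Nile Red retained in cells so higher fluorescence means more efflux inhibition; 0 = negative control wells and 1 = enniatin B 25 µM full block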); conditions: S. cerevisiae pump-expressing triplex, Nile Red efflux flow cytometry; at 10 µM; stronger effect = higher value; the pumps come from Candida albicans
[15] = biological target: ATP-binding cassette sub-family B member 6 (Homo sapiens) (UniProt Q9NP58); assay: blockers of ABCB6-driven porphyrin uptake – K562-ABCB6 cells, flow cytometry, validation set, pilot screen (AID 588550;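 active = inhibition above the screen-wide mean plus 3 SD, about 51%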;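 also: 0% = DMSO wells and 100% = benzethonium chloride 70 µM positive control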); conditions: K562-ABCB6 porphyrin accumulation, 1 h, at 10 µM, stronger effect = higher value
ATP-binding cassette sub-family B member 6 (Homo sapiens), sequence (Q9NP58 whole entry, looked up): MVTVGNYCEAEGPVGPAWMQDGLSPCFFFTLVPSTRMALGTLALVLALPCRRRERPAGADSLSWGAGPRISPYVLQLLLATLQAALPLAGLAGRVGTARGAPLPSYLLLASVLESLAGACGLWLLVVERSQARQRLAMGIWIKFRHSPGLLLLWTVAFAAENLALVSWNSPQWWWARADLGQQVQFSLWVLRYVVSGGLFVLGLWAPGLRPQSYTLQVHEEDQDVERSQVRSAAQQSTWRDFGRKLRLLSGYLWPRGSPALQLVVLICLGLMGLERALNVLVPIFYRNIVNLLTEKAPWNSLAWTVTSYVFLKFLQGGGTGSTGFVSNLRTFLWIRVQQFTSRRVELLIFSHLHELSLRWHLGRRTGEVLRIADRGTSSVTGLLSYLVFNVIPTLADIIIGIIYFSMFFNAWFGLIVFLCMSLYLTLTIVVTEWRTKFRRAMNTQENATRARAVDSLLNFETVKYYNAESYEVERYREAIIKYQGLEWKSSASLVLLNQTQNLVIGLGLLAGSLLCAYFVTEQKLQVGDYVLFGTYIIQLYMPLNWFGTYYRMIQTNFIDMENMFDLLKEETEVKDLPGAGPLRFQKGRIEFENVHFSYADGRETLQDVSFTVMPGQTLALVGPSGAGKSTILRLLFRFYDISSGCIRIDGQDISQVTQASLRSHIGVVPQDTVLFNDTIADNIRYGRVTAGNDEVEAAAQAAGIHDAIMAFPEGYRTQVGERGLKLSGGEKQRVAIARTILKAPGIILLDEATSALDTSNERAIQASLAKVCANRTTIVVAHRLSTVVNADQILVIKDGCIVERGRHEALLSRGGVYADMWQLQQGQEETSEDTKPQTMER

[16] = AML differentiation inducers, ER-HoxA9 marrow cells – cell-based, GFP/MAC1 double positive, flow cytometry, validation set, primary screen (AID 588685;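 active = differentiation response of at least 50%, scaled between solvent and reference control, from cells with both markers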;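 also: compound exposure lasts four days before antibody staining and flow analysis; 0% = DMSO wells and 100% = 5 µM fulvestrant positive control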); conditions: stronger effect = higher value, normalized: vehicle 0, fulvestrant 100

Cc1c(Cc2ccccc2)c(=O)oc2c(CN(C)C)c(O)c(Cl)cc12
inactive: percent of DMSO control GFP [1] 98.2% | GFP response vs DMSO [2] 108% | percent response of DMSO control [3] 94.2% | GFP response vs DMSO [4] 92.7% | GFP response, % of DMSO [5] 98% | vesicle binding response [6] 358% | inhibition [7] 0.58% | superoxide response (% of plate) [8] 98.2% | aptamer binding inhibition [9] 3% | response [10] -3.4% | inhibition [11] 0.49% | response [12] 0.93% | binding (% of control) [13] 99.3% | efflux inhibition (fraction of control) [14] -0.39 | inhibition [15] 2% | differentiation response [16] -5.62%
61.8%: double positive events [6]

Cc1cnc(N)c2c(=O)oc3ccccc3c12
inactive: percent of DMSO control GFP [1] 99.8% | GFP response vs DMSO [2] 100% | percent response of DMSO control [3] 105% | GFP response vs DMSO [4] 96.6% | GFP response, % of DMSO [5] 95.3% | vesicle binding response [6] 275% | inhibition [7] -8.75% | superoxide response (% of plate) [8] 98.8% | aptamer binding inhibition [9] 4% | response [10] -6.01% | inhibition [11] -2.59% | response [12] -3.82% | binding (% of control) [13] 97.1% | efflux inhibition (fraction of control) [14] -0.01 | inhibition [15] -2% | differentiation response [16] -6.6%
61.2%: double positive events [6]

Cc1ccccc1-c1nn(-c2ccc(F)cc2F)cc1CNCCN(C)C
inactive: percent of DMSO control GFP [1] 106% | GFP response vs DMSO [2] 103% | percent response of DMSO control [3] 116% | GFP response vs DMSO [4] 98.6% | GFP response, % of DMSO [5] 102% | vesicle binding response [6] 51.7% | inhibition [7] 13% | superoxide response (% of plate) [8] 90.2% | aptamer binding inhibition [9] -11% | response [10] -7.22% | inhibition [11] -6% | response [12] 3.34% | binding (% of control) [13] 103% | efflux inhibition (fraction of control) [14] -0.07 | inhibition [15] -15% | differentiation response [16] -5.62%
62%: double positive events [6]

COc1ccc(CCNc2ncnc3c2[nH]c2cc(OC)c(OC)cc23)cc1OC
64%: double positive events [6]
inactive: percent of DMSO control GFP [1] 97.2% | GFP response vs DMSO [2] 126% | percent response of DMSO control [3] 111% | GFP response vs DMSO [4] 82.5% | GFP response, % of DMSO [5] 98.7% | vesicle binding response [6] 178% | inhibition [7] 0.64% | superoxide response (% of plate) [8] 97.5% | aptamer binding inhibition [9] 2% | response [10] 19.8% | inhibition [11] -1.78% | response [12] 3.11% | binding (% of control) [13] 101% | efflux inhibition (fraction of control) [14] -0.06 | inhibition [15] 10% | differentiation response [16] -0.82%

CCC(C)NCCOCCOc1ccc(Cl)cc1Br (stereo not drawn)
inactive: percent of DMSO control GFP [1] 103% | GFP response vs DMSO [2] 102% | percent response of DMSO control [3] 102% | GFP response vs DMSO [4] 100% | GFP response, % of DMSO [5] 103% | vesicle binding response [6] 142% | inhibition [7] 0.25% | superoxide response (% of plate) [8] 98% | aptamer binding inhibition [9] -7% | response [10] -3.72% | response [12] -10.6% | binding (% of control) [13] 95.8% | efflux inhibition (fraction of control) [14] -0.16 | inhibition [15] -14% | differentiation response [16] -4.57%
61.4%: double positive events [6]
active: inhibition [11] 57.1%

CCOc1ccc(NC2OC(C)C(O)C(O)C2O)c([N+](=O)[O-])c1 (stereo not drawn)
inactive: percent of DMSO control GFP [1] 101% | GFP response vs DMSO [2] 104% | percent response of DMSO control [3] 97.8% | GFP response vs DMSO [4] 95.3% | GFP response, % of DMSO [5] 102% | vesicle binding response [6] 4580% | inhibition [7] -4.6% | superoxide response (% of plate) [8] 102% | aptamer binding inhibition [9] 2% | response [10] 5.64% | inhibition [11] -9.73% | response [12] 2.76% | binding (% of control) [13] 94.8% | efflux inhibition (fraction of control) [14] -0.01 | inhibition [15] -10% | differentiation response [16] -2.69%
62.7%: double positive events [6]

Cc1ccc2[nH]c(=O)c(Cc3ccccc3)c(O)c2c1
60.7%: double positive events [6]
inactive: percent of DMSO control GFP [1] 102% | GFP response vs DMSO [2] 105% | percent response of DMSO control [3] 107% | GFP response vs DMSO [4] 94.7% | GFP response, % of DMSO [5] 102% | vesicle binding response [6] 224% | inhibition [7] 3.7% | superoxide response (% of plate) [8] 105% | aptamer binding inhibition [9] 0% | response [10] -3.71% | inhibition [11] -9.35% | response [12] 4.49% | binding (% of control) [13] 90.6% | efflux inhibition (fraction of control) [14] -0.07 | inhibition [15] -1% | differentiation response [16] -8.55%

O=C(O)c1ccccc1Nc1cccc(C(F)(F)F)c1
74%: double positive events [6]
active: inhibition [15] 112%
inactive: percent of DMSO control GFP [1] 95% | GFP response vs DMSO [2] 103% | percent response of DMSO control [3] 88.2% | GFP response vs DMSO [4] 93.1% | GFP response, % of DMSO [5] 82.4% | vesicle binding response [6] 7820% | inhibition [7] -15.4% | superoxide response (% of plate) [8] 98.3% | aptamer binding inhibition [9] 2% | response [10] -9.88% | inhibition [11] -15.2% | response [12] 1.34% | binding (% of control) [13] 98.2% | efflux inhibition (fraction of control) [14] -0.24 | differentiation response [16] 18.4%

Nc1nc(Cl)nc2c1ncn2[C@@H]1O[C@H](CO)[C@@H](O)[C@H]1O
57.5%: double positive events [6]
inactive: percent of DMSO control GFP [1] 92.4% | GFP response vs DMSO [2] 128% | percent response of DMSO control [3] 101% | GFP response vs DMSO [4] 80.3% | GFP response, % of DMSO [5] 102% | vesicle binding response [6] 109% | inhibition [7] 2.58% | superoxide response (% of plate) [8] 95.9% | aptamer binding inhibition [9] 6% | response [10] -6.94% | inhibition [11] 1.36% | response [12] 10.6% | binding (% of control) [13] 104% | efflux inhibition (fraction of control) [14] 0.3 | inhibition [15] 9% | differentiation response [16] 1.64%
